Consider ten compounds from PubChem BioAssay (NCI).

This is part of a sample that, as a whole, favours compounds with a hit. Of some 83,000 tested, about 20% had one in any assay.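 Activity criterion: percent growth below 10, measured after cells in 96-well plates were exposed to a single compound concentration for 48 hours.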 Values without a mark were called inactive. Calls of active or inactive are those of the source.

What all share (assay): NCI-60 one-dose screen, 48 h (100 = growth as untreated, 0 = no growth, -100 = all killed)
In one experiment the test system is SK-MEL-2 melanoma. The following applies: 10 µM unless noted.
The next experiment relates to SN12C renal. The note with it: 10 µM unless noted.
For another experiment, the system named is UO-31 renal. The following applies: 10 µM unless noted.
Another experiment concerns TK-10 renal. The note with it: 10 µM unless noted.
Another experiment deals with ACHN renal. The note with it: 10 µM unless noted.
The next experiment has as its system CAKI-1 renal. The following applies: 10 µM unless noted.
For another experiment, the system named is A498 renal. The following applies: 10 µM unless noted.
For another experiment, the system named is CCRF-CEM leukemia. The note with it: 10 µM unless noted.
Another experiment deals with MOLT-4 leukemia. The note with it: 10 µM unless noted.
A further experiment deals with SR leukemia. The following applies: 10 µM unless noted.
The subject of the next experiment is RPMI-8226 leukemia. The following applies: 10 µM unless noted.
Another experiment has as its system OVCAR-8 ovarian. The note with it: 10 µM unless noted.
The next experiment concerns OVCAR-5 ovarian. The note with it: 10 µM unless noted.
The next experiment concerns OVCAR-4 ovarian. The following applies: 10 µM unless noted.
For another experiment, the system named is SK-OV-3 ovarian. The following applies: 10 µM unless noted.
In the next experiment the test system is IGROV1 ovarian. The following applies: 10 µM unless noted.
A further experiment relates to OVCAR-3 ovarian. The following applies: 10 µM unless noted.
The test system of a further experiment is HS 578T breast. The note with it: 10 µM.
Another experiment deals with NCI/ADR-RES ovarian. The note with it: 10 µM unless noted.

Turning to `COc1cc2c(cc1OC)C(=O)C(Br)CC2` (centres undefined), the growth in the experiment with SK-MEL-2 melanoma was 81.6%; in the experiment on SN12C renal, 44.4%; in the experiment with UO-31 renal it was 39.4%; in the experiment on TK-10 renal, 53.7%; in the experiment with ACHN renal, 42.1%; in the experiment on CAKI-1 renal it was 10.4%. Also, the growth was 73.6% in the experiment on A498 renal; 3.35% (active) in the experiment on CCRF-CEM leukemia; 13.3% in the experiment with MOLT-4 leukemia; 19.8% in the experiment on SR leukemia; 20.6% in the experiment with RPMI-8226 leukemia; 33% with OVCAR-8 ovarian. Besides, the growth is 73.7% with OVCAR-5 ovarian; 52.7% in the experiment on OVCAR-4 ovarian; 83.2% in the experiment on SK-OV-3 ovarian; 41.7% in the experiment on IGROV1 ovarian; 38.9% in the experiment with OVCAR-3 ovarian; 88.8% in the experiment on HS 578T breast.
For the compound `C/C(=N\OC(=O)Nc1ccccc1)c1ccccc1`, the growth is 111% with SK-MEL-2 melanoma; 94.8% in the experiment with SN12C renal; 88.7% in the experiment with UO-31 renal; 115% with TK-10 renal; 106% with ACHN renal; 114% in the experiment on CAKI-1 renal. Further, the growth in the experiment with A498 renal was 39.4%; in the experiment with CCRF-CEM leukemia it was 99.1%; in the experiment on MOLT-4 leukemia, 94%; in the experiment on SR leukemia it was 81.5%; in the experiment on RPMI-8226 leukemia, 99.1%; in the experiment with OVCAR-8 ovarian, 106%. The growth in the experiment with OVCAR-5 ovarian is 98.4%; in the experiment on OVCAR-4 ovarian it was 92.9%; in the experiment with SK-OV-3 ovarian, 115%; in the experiment with IGROV1 ovarian it was 106%; in the experiment on OVCAR-3 ovarian, 108%; in the experiment with HS 578T breast, 85.1%. For the same compound, the growth with NCI/ADR-RES ovarian is 107%.
On to `CC1CCN(Cc2ccc(NC(=O)c3cc4ccc5cccnc5c4[nH]3)cc2)CC1`, for which the growth in the experiment on SK-MEL-2 melanoma was 12%; with SN12C renal, 33%; in the experiment on UO-31 renal, 36.7%; in the experiment on TK-10 renal, 51.1%; in the experiment with ACHN renal it was 53.9%; with CAKI-1 renal, 4.42% (active). Moreover, the growth was -8.68% (active) in the experiment on A498 renal; 3.08% (active) in the experiment on CCRF-CEM leukemia; 11.8% in the experiment with MOLT-4 leukemia; 2.01% (active) in the experiment with SR leukemia; 19.8% in the experiment on RPMI-8226 leukemia; 34.1% in the experiment with OVCAR-8 ovarian. For the same compound, the growth in the experiment on OVCAR-5 ovarian is 51.8%; with OVCAR-4 ovarian it was 66.5%; in the experiment with SK-OV-3 ovarian, 12.7%; in the experiment on IGROV1 ovarian it was 46.7%; in the experiment on OVCAR-3 ovarian, -14.3% (active); in the experiment on HS 578T breast, 33.7%.
With `CC(=O)c1ccc(-n2c(-c3cc(-c4ccsc4)n[nH]3)n[nH]c2=S)cc1`, the growth in the experiment with SK-MEL-2 melanoma is 86.9%; with SN12C renal it was 98.3%; with UO-31 renal, 89.5%; with TK-10 renal it was 98%; in the experiment on ACHN renal, 88.4%; with CAKI-1 renal, 92.7%. Also, the growth in the experiment with A498 renal is 111%; in the experiment with MOLT-4 leukemia, 87.6%; in the experiment on SR leukemia, 94%; in the experiment with RPMI-8226 leukemia, 101%; with OVCAR-8 ovarian, 98.9%; in the experiment on OVCAR-5 ovarian it was 97.8%. Moreover, the growth in the experiment with OVCAR-4 ovarian was 105%; with SK-OV-3 ovarian, 104%; in the experiment on OVCAR-3 ovarian it was 113%.
For `NC(=S)N/N=C(/c1cccs1)C1CC1`, the growth was 160% in the experiment on SK-MEL-2 melanoma; 82.6% with SN12C renal; 76.2% in the experiment on UO-31 renal; 124% with TK-10 renal; 83.9% in the experiment with ACHN renal; 98.8% with CAKI-1 renal. Besides, the growth in the experiment on A498 renal was 106%; in the experiment on MOLT-4 leukemia it was 29.2%; in the experiment with SR leukemia it was 120%; with RPMI-8226 leukemia, 63.2%; in the experiment with OVCAR-8 ovarian, 67.7%; in the experiment with OVCAR-4 ovarian, 82.8%. Besides, the growth was 103% in the experiment with SK-OV-3 ovarian, 53.5% in the experiment on IGROV1 ovarian and 51.5% in the experiment with OVCAR-3 ovarian.
In the case of `CC1=C(C(=O)Nc2ccc(F)cc2)C(c2ccc(Cl)cc2)C2=C(CC(C)(C)CC2=O)N1` (centres undefined), the growth was 97.5% in the experiment with SK-MEL-2 melanoma; 86.7% in the experiment with SN12C renal; 64% in the experiment with UO-31 renal; 113% in the experiment with TK-10 renal; 94.4% in the experiment with ACHN renal; 72.7% with CAKI-1 renal. Further, the growth is 54.4% in the experiment with A498 renal; 78.8% in the experiment on CCRF-CEM leukemia; 73.1% in the experiment with MOLT-4 leukemia; 70% with RPMI-8226 leukemia; 89.1% in the experiment on OVCAR-8 ovarian; 93.5% in the experiment on OVCAR-5 ovarian. For the same compound, the growth with OVCAR-4 ovarian was 77.6%; in the experiment with SK-OV-3 ovarian, 101%; with IGROV1 ovarian, 89.6%; with OVCAR-3 ovarian, 89.9%; with HS 578T breast, 80.4%; in the experiment with NCI/ADR-RES ovarian, 87.9%.
Turning to `O=c1c2sc3ncc(Cl)cc3c2nnn1-c1cccc(Cl)c1`, the growth was 92.9% in the experiment with SK-MEL-2 melanoma; 74.3% in the experiment on SN12C renal; 48.5% in the experiment with UO-31 renal; 93% with TK-10 renal; 46.1% in the experiment with ACHN renal; 67.4% in the experiment with CAKI-1 renal. Further, the growth in the experiment on A498 renal was 63.1%; in the experiment with MOLT-4 leukemia, 90.2%; in the experiment on SR leukemia it was 77.7%; in the experiment with RPMI-8226 leukemia it was 82.4%; in the experiment with OVCAR-8 ovarian it was 79.8%; in the experiment with OVCAR-5 ovarian, 86.2%. Besides, the growth was -7.2% (active) in the experiment on OVCAR-4 ovarian, 40.7% with SK-OV-3 ovarian, 63% with IGROV1 ovarian and 24.7% with OVCAR-3 ovarian.
With `CCN(CC)CCCC(C)N/C(c1cccc(OC)c1)=c1\c(=O)[nH]n(-c2c3ccccc3nc3ccccc23)c(=O)\c1=C(/NC(C)CCCN(CC)CC)c1cccc(OC)c1` (centres undefined), the growth in the experiment on SK-MEL-2 melanoma was -75.2% (active); with SN12C renal, 5.78% (active); with UO-31 renal, -48.5% (active); with TK-10 renal, -23% (active); with ACHN renal it was -61.8% (active); in the experiment on CAKI-1 renal it was 1.65% (active). The growth in the experiment with A498 renal is -85.9% (active); in the experiment with MOLT-4 leukemia, -22.7% (active); in the experiment on SR leukemia it was 0.449% (active); in the experiment with RPMI-8226 leukemia, -37.3% (active); in the experiment with OVCAR-8 ovarian, -7.7% (active); in the experiment on OVCAR-5 ovarian it was 1.41% (active). Besides, the growth is -48.1% (active) in the experiment on OVCAR-4 ovarian, -10.1% (active) with SK-OV-3 ovarian, -6.96% (active) in the experiment on IGROV1 ovarian and -36.6% (active) in the experiment with OVCAR-3 ovarian.
As for `COc1ccc(C2C=C(c3ccc(Cl)cc3)N=C3SC=CN32)cc1` (centres undefined), the growth with SK-MEL-2 melanoma was 113%; with SN12C renal, 114%; in the experiment with UO-31 renal, 88.5%; in the experiment with TK-10 renal it was 118%; with ACHN renal, 107%; in the experiment with CAKI-1 renal it was 101%. The growth in the experiment with A498 renal is 104%; in the experiment with CCRF-CEM leukemia, 88.2%; with MOLT-4 leukemia it was 104%; with RPMI-8226 leukemia it was 94.6%; with OVCAR-8 ovarian, 104%; in the experiment with OVCAR-5 ovarian, 121%. Besides, the growth with OVCAR-4 ovarian was 97.4%; in the experiment on SK-OV-3 ovarian it was 111%; in the experiment with IGROV1 ovarian, 113%; with OVCAR-3 ovarian, 132%; with HS 578T breast it was 93.1%; in the experiment on NCI/ADR-RES ovarian, 104%.
For `O=C(CS)OCC(COC(=O)CS)(COC(=O)CS)COC(=O)CS`, the growth in the experiment on SK-MEL-2 melanoma was 40.6%; in the experiment with SN12C renal it was 90.2%; with UO-31 renal, 93.5%; in the experiment with TK-10 renal, 113%; with ACHN renal, 93.9%; in the experiment with CAKI-1 renal it was 96.5%. The growth is 104% in the experiment on A498 renal; 3.08% (active) in the experiment with MOLT-4 leukemia; 38.6% with SR leukemia; 90.6% in the experiment on RPMI-8226 leukemia; 82.2% in the experiment on OVCAR-8 ovarian; 83.6% with OVCAR-4 ovarian. For the same compound, the growth was 103% in the experiment with SK-OV-3 ovarian, 94.4% with IGROV1 ovarian, 109% in the experiment with OVCAR-3 ovarian and 74.3% in the experiment on NCI/ADR-RES ovarian.
